This is part of a sample that, as a whole, favours compounds with a hit. Of some 83,000 tested, about 20% had one in any assay.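 Compound tested at a single concentration for 48 hours in 96-well plates; a percent growth value below 10 was scored as active.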 A number with no mark means an inactive call.
These compounds were tested on HL-60(TB) leukemia (assay: NCI-60 one-dose screen, 48 h (100 = growth as untreated, 0 = no growth, -100 = all killed)). Settings: 10 µM unless noted.
With `COc1nc2c(c(=O)n1C)N=C1c3ccccc3C(=O)C1C(c1ccccc1)N2` (stereo not drawn) the growth was 112%.
For `COC(=O)N/N=C/c1c[n+]([O-])c2ccccc2[n+]1[O-]`, the growth was 97.2%.
In the case of `CNC(=O)c1cc(Oc2ccc3nc(Nc4ccc(Cl)c(C(F)(F)F)c4)ccc3c2)ccn1`, the growth is reported as 62.6%.

Source: PubChem BioAssay (NCI)
